# Screening results: PubChem, National Center for Advancing Translational Sciences (NCATS)
# Shown are actives, neighbours in structure and some others; about 2.4% of the full set was active somewhere.
# WRN helicase inh: qHTS for Inhibitors of WRN Helicase. Bifunctional 3'-5' exonuclease/ATP-dependent helicase WRN (Homo sapiens), Q14191. WRN helicase unwinding, fluorescent forked duplex, kinetic. Potency, µM (series often up to 114 µM), inactives show at the top dose activity change, negative = inhibition, most hits filed as inhibitors. actives 0.46% (n = 360,000); also: % is scaled to controls: 0 for no effect and ±100 for the full control effect; nearly all actives have a fitted effect of over 55% in size
#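 Enzyme (20 nM final) and test compound sit together 15 min at room temperature before substrate addition. Substrate is a single-forked duplex oligonucleotide (100 nM) labelled with fluorophore and quencher, with 2 mM ATP; helicase unwinding raises red fluorescence, read kinetically.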
# FEN1 inhibitor: qHTS Assay for the Inhibitors of Human Flap endonuclease 1 (FEN1) | Recombinant FEN1 flap cleavage, fluorescence, 15 min | Potency, µM (titrated, usually from 114 µM), inactives show at the highest dose activity change, negative = inhibition, most hits filed as inhibitors | actives 0.35% (n = 390,000) | AID 588795, 2011; also: % is scaled to controls: 0 for no effect and ±100 for the full control effect; nearly all actives have a fitted effect of over 65% in size
#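 In this screen, 50 nM flap DNA substrate was added to 10 nM FEN1 pretreated with compound for 15 min at room temperature; cleavage was followed with reads at 0 and 15 min, and Hill fitting gave concentration–response parameters.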
# Pol kappa inh: qHTS for Inhibitors of Polymerase Kappa | DNA polymerase kappa (Homo sapiens), Q9UBT6 | purified Pol kappa, fluorescent DNA synthesis assay, 10 min | Potency, µM (doses to about 107 µM), without a hit: at the top dose activity, negative = inhibition, actives largely listed as inhibitors | actives 0.53% (n = 400,000) | AID 588579, 2011; also: % is scaled to controls: 0 for no effect and ±100 for the full control effect
# Target sequence (Q9UBT6 whole entry, looked up): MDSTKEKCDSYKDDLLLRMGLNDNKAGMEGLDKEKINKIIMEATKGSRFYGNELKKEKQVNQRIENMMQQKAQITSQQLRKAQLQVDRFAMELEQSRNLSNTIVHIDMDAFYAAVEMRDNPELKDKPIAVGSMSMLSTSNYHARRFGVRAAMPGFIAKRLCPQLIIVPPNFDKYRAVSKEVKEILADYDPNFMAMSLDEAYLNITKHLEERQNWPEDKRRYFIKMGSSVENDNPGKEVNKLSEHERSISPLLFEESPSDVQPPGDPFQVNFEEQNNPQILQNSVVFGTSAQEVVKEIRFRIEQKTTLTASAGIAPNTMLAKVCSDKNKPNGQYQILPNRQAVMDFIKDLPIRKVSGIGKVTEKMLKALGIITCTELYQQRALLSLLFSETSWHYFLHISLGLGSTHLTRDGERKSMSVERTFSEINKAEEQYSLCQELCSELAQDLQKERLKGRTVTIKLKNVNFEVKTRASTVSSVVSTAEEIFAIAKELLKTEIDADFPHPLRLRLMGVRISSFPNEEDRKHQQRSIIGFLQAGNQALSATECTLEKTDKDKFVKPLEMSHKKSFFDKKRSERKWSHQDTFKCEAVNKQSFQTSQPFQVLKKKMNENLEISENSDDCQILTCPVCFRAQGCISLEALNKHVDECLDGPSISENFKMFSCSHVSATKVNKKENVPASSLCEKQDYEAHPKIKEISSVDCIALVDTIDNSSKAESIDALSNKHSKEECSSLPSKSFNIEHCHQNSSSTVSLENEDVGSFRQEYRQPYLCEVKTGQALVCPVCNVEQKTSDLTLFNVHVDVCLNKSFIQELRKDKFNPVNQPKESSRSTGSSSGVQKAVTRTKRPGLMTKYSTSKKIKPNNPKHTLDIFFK
#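 Pol kappa 10 nM + cpd, 15 min RT; start w/ substrate 50 nM final; fluorescence kinetic read, 0 and 10 min. Neg ctrl: buffer, no enzyme.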
# Pol iota inh: qHTS for Inhibitors of Polymerase Iota | DNA polymerase iota (Homo sapiens), Q9UNA4 | Pol iota fluorescent replication assay, 10 min | Potency, µM (titrated, usually from 115 µM), for the others: top-dose activity, negative = inhibition, usual class: inhibitors | actives 1% (n = 390,000)
#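 Pol iota at 10 nM preincubated 15 min with compounds at room temperature; reaction started with fluorescent substrate, 50 nM final. Fluorescence read kinetically at 0 and 10 min; buffer-only wells as negative control.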
# POLB inh: qHTS Assay for Inhibitors of DNA Polymerase Beta; P06746; Pol beta primer extension/strand displacement, fluorescence kinetic; Potency, µM (highest dose often 114 µM), without a hit: top-dose activity change, negative = inhibition, hits mostly inhibitors; actives 1.3% (n = 340,000); AID 485314, 2010; also: % is scaled to controls: 0 for no effect and ±100 for the full control effect
#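 Kinetic readout of DNA synthesis with strand displacement by Pol beta. Compound and 10 nM enzyme sit 15 min at room temperature; 50 nM substrate starts the reaction, read immediately and at 10 min.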
# Pol eta inh: qHTS for Inhibitors of Polymerase Eta. Potency, µM (series often up to 114 µM), without a hit: at the top dose activity change, negative = inhibition, most hits filed as inhibitors. recombinant Pol eta, fluorescent DNA replication assay. AID 588591, 2011. DNA polymerase eta (Homo sapiens), Q9Y253. actives 1.2% (n = 390,000); also: % is scaled to controls: 0 for no effect and ±100 for the full control effect
#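 Fluorescent replication assay: 50 nM final substrate added after a 15 min room-temperature compound preincubation with 10 nM enzyme. Signal taken at 0 min and again at 10 min.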
# The depositor's hits bear a star; ? = inconclusive; . = no result given; ! = not active in a repeat; [ ] = remark or other dose. Calls follow the shape of the dose curve; as a rule, active = well fitted curve in the direction sought with a large enough effect; inconclusive = small, poorly fitted or top-dose-only effect, or another doubt; inactive = no such curve, though single readings can be large; an effect the other way counts as inactive or inconclusive. Potency is read from the fitted curve at half-maximal effect.
SMILES,WRN helicase inh,FEN1 inhibitor,Pol kappa inh,Pol iota inh,POLB inh,Pol eta inh
N#Cc1c(N)n(-c2ccccc2N)c2nc3ccccc3nc12,0%,?,-4%,20%,2%,?
Cc1oc(-c2cccc(Cl)c2)nc1CS(=O)(=O)CC(=O)NC(C)CCc1ccccc1 (configuration not stated),.,-13%,-8%,89µM*,-6%,-8%
C=CCc1cccc(C=NNC(=O)CN2CCN(Cc3ccccc3)CC2)c1O,.,.,-2%[60.1 µM],.,.,.
Cn1ccc2cc(S(=O)(=O)N3CCC(C(=O)NCCc4ccccc4)CC3)ccc21,.,5%,-8%[60.1 µM],0%,25%,-1%
O=C(N/N=C/c1ccco1)c1cccc(S(=O)(=O)Nc2ccccc2Cl)c1,?,5%,?,45µM*,22µM*,20µM*
CCCCC1=CC2=C(c3ccco3)C(=O)C(C)(OC(=O)c3ccc(OC)cc3)C(=O)C2=CN1Cc1ccc2c(c1)OCO2 (configuration not stated),-6%[11.6 µM],-22%,-7%,?,35µM*,6%
CS(=O)(=O)Oc1ccc(Br)c2cccnc12,5%,21%,-1%,29%,30%,-13%
CCCCCC#CCC#CCC#CCC#CCCCC(=O)O,.,.,10µM*!,.,1.1µM*,.
CCCCC1=CC2=CC(=O)C(C)(OC(=O)c3cccs3)C(=O)C2=CO1 (configuration not stated),-33%,-20%,?,?,.,22µM*
O=C(Nc1cccc(O)c1)c1ccc2c(c1)C(=O)N(Cc1ccco1)C2=O,-18%,-7%,-33%,?,?,-7%
CC(=O)[C@@H]1[C@@H]2C(=O)N(Cc3ccccc3)C(=O)[C@@H]2C2c3ccccc3C=CN21 (some centres not stated),-6%,-14%,0%,?,23%,?
Cc1c(N=C2C=CC(=O)c3ccccc32)c(=O)n(-c2ccccc2)n1C,-21%,-25%,-7%,?,?,45µM*
c1nc(NCCN2CCOCC2)c2cc(-c3ccc4c(c3)OCO4)ccc2n1,.,.,-9%[60.1 µM],.,.,.
CCC(=O)OC1(C)C(=O)C=C2C=C(c3ccc(C#N)cc3)OC=C2C1=O (configuration not stated),?,?,?,20µM*,.,45µM*
COc1ccc(CNC(=O)c2cc3ccccn3n2)c(OC)c1,.,-12%,29%,-11%,-10%,-9%
O=C(CSc1n[nH]c(-c2ccccc2)n1)NC(=O)NCc1ccco1,-21%[57.1 µM],-1%,?,45µM*,35µM*,?
COC(=O)c1c(SC)nc2ccccc2c1OCc1ccccc1C,.,8%,3%,-2%,-3%,-20%
Cc1ccc(Nc2nc(Nc3ccc(Cl)cc3)nc(N3CCOCC3)n2)cc1,.,-14%,-1%,-17%,.,.
O=C(CSc1nnnn1C1CC1)N1CCN(c2ccc(O)cc2)CC1,-2%[11.6 µM],9%,?,45µM*,.,?
CC(=O)c1ccc(NC(=O)C2=CC(c3ccc(C)cc3)=NS(=O)(=O)N2C)cc1,.,-6%,-5%,28%,-15%,-25%
Cn1c2ccccc2c(=O)c2ccc(C#CC3(N)CCCCC3)cc21,40%,22µM*,?,?,35µM*,-10%
N[C@H](C(=O)O)[C@@H]1[C@@H](C(=O)O)C1(F)F,.,.,2%[19.4 µM],.,.,.
CC[n+]1c(/C=C/C=C2/N(C)c3ccccc3C2(C)C)sc2ccccc21,.,.,27µM*,.,.,.
COc1cccc2c(=O)c3cccc(N)c3[nH]c12,?,?,-12%,-12%,25µM*,?
